Laboratory results taken from PubChem BioAssay (NCI).
The panel holds about 79,000 compounds, 15% with a hit somewhere; the sample as a whole holds those more often. Rule as the data show it: active = growth inhibition above about 70%; inactive = the rest. Where a SMILES comes first, the peptide text is derived from it. The star is where a group is joined. Cbz = O=C(OCc1ccccc1)*; Boc = CC(C)(C)OC(=O)*; tBu = CC(C)(C)*

Experiments:
[1] = NCI Yeast Anticancer Drug Screen. Data for the rad50 strain (AID 155);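 also: 0% = growth of vehicle-only cultures of the same strain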; settings: S. cerevisiae rad50 strain growth inhibition, active compounds read high; at 50.0 µM unless noted
Method in brief: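 Genetically altered yeast (DNA repair pathway); compound treatment; growth inhibition vs vehicle ctrl.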

[2] = NCI Yeast Anticancer Drug Screen. Data for the mec2-1 strain (AID 157); settings: S. cerevisiae mec2-1 strain, active compounds read high; at 50.0 µM unless noted
Method in brief: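 Mutant yeast (mec2-1) grown with compound; growth inhibition relative to vehicle control reported.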

[3] = NCI Yeast Anticancer Drug Screen. Data for the sgs1 mgt1 strain (AID 161);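 also: 0% = growth of cultures given vehicle only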; settings: S. cerevisiae sgs1 mgt1 strain, active compounds read high; at 50.0 µM unless noted
Method in brief: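 Percent growth inhibition was derived by comparing compound-exposed mutant yeast with vehicle-exposed cultures. The strain carries alterations in DNA damage repair.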

[4] = NCI Yeast Anticancer Drug Screen. Data for the cln2 rad14 strain (AID 165);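 also: 0% = growth equal to vehicle treated cultures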; settings: S. cerevisiae cln2 rad14 strain, active compounds read high; at 50.0 µM unless noted
Method in brief: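 Readout is yeast growth inhibition versus vehicle-treated controls, using a strain with cln2 and rad14 alterations exposed to compound.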

[5] = NCI Yeast Anticancer Drug Screen. Data for the bub3 strain (AID 167); settings: S. cerevisiae bub3 mutant strain, active compounds read high; at 50.0 µM unless noted
Method in brief: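 Yeast carrying a defined mutation is treated with each compound, and growth is compared with that of vehicle-exposed cells to give inhibition.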

[6] = NCI Yeast Anticancer Drug Screen. Data for the mlh1 rad18 strain (AID 175); settings: S. cerevisiae mlh1 rad18 strain growth inhibition, active compounds read high; at 50.0 µM unless noted
Method in brief: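 Genetically defined yeast (DNA repair-deficient) exposed to compounds; growth inhibition determined relative to vehicle.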

Measured: growth inhibition

CSC(=S)OC(C)CC(C)C (stereo not given)
inactive: [1] 37.6% | [2] -3.95% | [3] 30.7% | [4] -12.1% | [5] 6.95% | [6] 25.5%

CCOC1=Nc2ccccc2C1(C)CCO (stereo not given)
inactive: [1] -45.5% | [2] -13.2% | [3] -23.1% | [4] -62.2% | [5] -5% | [6] -4.3%

O=C1OC(=O)c2c1nc1ccccc1c2-c1ccccc1
inactive: [1] -31.5% | [2] -3.9% | [3] 9.35% | [4] 26% | [5] -6.15% | [6] 23.6%

Cn1c([N+](=O)[O-])cnc1CSc1nc(-c2ccccc2)no1
inactive: [1] 17.9% | [2] 1.8% | [3] 33.8% | [4] -1.1% | [5] 5.25% | [6] 33.1%

O=C1OCC/C1=C\c1ccc2c(c1)OCO2
inactive: [1] 40.4% | [2] -26.5% | [3] 20% | [4] -2.85% | [5] -10.2% | [6] -2.4%

CC(OC(C)(C)C)C(NC(=O)C(CCCCNC(=O)OC(C)(C)C)NC(=O)C(Cc1c[nH]c2ccccc12)NC(=O)C(Cc1ccccc1)NC(=O)OCc1ccccc1)C(=O)NC(Cc1ccccc1)C(=O)O (stereo not given) (Cbz-FWK(Boc)T(tBu)F-OH; configuration not given here)
inactive: [1] -10.3% | [2] -16.6% | [3] -24.2% | [4] 24.4% | [5] 1.3% | [6] -19.4%

O=C1C=C(C2=CC(=O)c3cccc(O)c3C2=O)C(=O)c2c(O)cccc21
inactive: [1] -32.5% | [2] -13% | [3] -9.9% | [4] -46% | [5] -8.5% | [6] -4.7%

CCOC(=O)CN=C1Nc2ccccc2C(=O)N2CSCC12 (stereo not given)
inactive: [1] -18% | [2] -44.7% | [3] -28.6% | [4] -16.4% | [5] -54.5% | [6] -16.8%

COc1cc(CNc2ccccc2)ccc1O
inactive: [1] -15.2% | [2] 6.1% | [3] -16.9% | [4] -8.1% | [5] 10.9% | [6] -8.4%

CCCC(=O)Nc1ccc(C2=NNC(=O)C3CC23)cc1 (stereo not given)
inactive: [1] 31.2% | [2] 26.6% | [3] 33.5% | [4] -20% | [5] 27.9% | [6] 36.5%

c1cc(-c2cnc(-c3ccc4c(c3)CCCO4)o2)ccn1
inactive: [1] 40.5% | [2] 29.9% | [3] 31.6% | [4] 17.9% | [5] 46.5% | [6] 44.1%

O=C(NO)c1ccccc1
inactive: [1] 17.1% | [2] -29.6% | [3] 11.6% | [4] 21.8% | [5] -4% | [6] 27.8%

C[N+](C)(C)CC1CCC/C1=N\OC(=O)c1ccccc1 (stereo not given)
inactive: [1] -17.8% | [2] 1.85% | [3] 11.8% | [4] 12.8% | [5] 14.2% | [6] -2.7%

O=C(NCCCl)Nc1c(Cl)cccc1Cl
inactive: [1] -4.6% | [2] 14.3% | [3] 6% | [4] -18.6% | [5] 1.8% | [6] -4.2%

CC(=O)c1cccc(NC(=O)Oc2cc(=O)oc3ccccc23)c1
inactive: [1] 5.75% | [2] 19.3% | [3] 12.4% | [4] -4.6% | [5] 38.2% | [6] 29.5%

Cc1cc(C)c2c(c1)sc1n[nH]c(=S)n12
inactive: [1] 14.1% | [2] 6.7% | [3] 9.05% | [4] -11.4% | [5] -10.8% | [6] 3.95%

CC(=O)c1ccccc1OB(F)F
inactive: [1] 10.2% | [2] -11.2% | [3] 8.8% | [4] -4.45% | [5] 1.05% | [6] -11.9%

CCOC(=O)c1ccc(N(CCO)CCO)cc1
inactive: [1] 3.45% | [2] 12.4% | [3] 5.45% | [4] -94.2% | [5] 32.5% | [6] 13.7%

Cc1cc(C)c(-c2noc(-c3ccc(Cl)cc3)c2C2=NCCN2)c(C)c1
inactive: [1] 29.9% | [2] 18.3% | [3] 18.1% | [4] 38.6% | [5] 17.7% | [6] 8.45%

Nc1ncnc(Nc2ccc(Cl)cc2Cl)n1
inactive: [1] 5.05% | [2] -11.7% | [3] 5.75% | [4] 1.85% | [5] 5.25% | [6] -7.05%
